Laboratory results taken from PubChem BioAssay (NCATS).
Results filed as inconclusive are left out. The source made the active and inactive calls. Unless noted, calls come from the whole dose curve; as a rule, active = well fitted curve in the direction sought with a large enough effect; inconclusive = small, poorly fitted or top-dose-only effect, or another doubt; inactive = no such curve, though single readings can be large; an effect the other way counts as inactive or inconclusive.

What was measured:
[1] = target: Transient receptor potential cation channel subfamily V member 1 (Homo sapiens) (UniProt Q8NER1); assay: HTS Assay for Compounds that Act as Enhancers of the Vanilloid Receptor 1 (AID 488979); note: 0% is about no effect
Sequence of Transient receptor potential cation channel subfamily V member 1 (Homo sapiens) (Q8NER1 whole entry, looked up): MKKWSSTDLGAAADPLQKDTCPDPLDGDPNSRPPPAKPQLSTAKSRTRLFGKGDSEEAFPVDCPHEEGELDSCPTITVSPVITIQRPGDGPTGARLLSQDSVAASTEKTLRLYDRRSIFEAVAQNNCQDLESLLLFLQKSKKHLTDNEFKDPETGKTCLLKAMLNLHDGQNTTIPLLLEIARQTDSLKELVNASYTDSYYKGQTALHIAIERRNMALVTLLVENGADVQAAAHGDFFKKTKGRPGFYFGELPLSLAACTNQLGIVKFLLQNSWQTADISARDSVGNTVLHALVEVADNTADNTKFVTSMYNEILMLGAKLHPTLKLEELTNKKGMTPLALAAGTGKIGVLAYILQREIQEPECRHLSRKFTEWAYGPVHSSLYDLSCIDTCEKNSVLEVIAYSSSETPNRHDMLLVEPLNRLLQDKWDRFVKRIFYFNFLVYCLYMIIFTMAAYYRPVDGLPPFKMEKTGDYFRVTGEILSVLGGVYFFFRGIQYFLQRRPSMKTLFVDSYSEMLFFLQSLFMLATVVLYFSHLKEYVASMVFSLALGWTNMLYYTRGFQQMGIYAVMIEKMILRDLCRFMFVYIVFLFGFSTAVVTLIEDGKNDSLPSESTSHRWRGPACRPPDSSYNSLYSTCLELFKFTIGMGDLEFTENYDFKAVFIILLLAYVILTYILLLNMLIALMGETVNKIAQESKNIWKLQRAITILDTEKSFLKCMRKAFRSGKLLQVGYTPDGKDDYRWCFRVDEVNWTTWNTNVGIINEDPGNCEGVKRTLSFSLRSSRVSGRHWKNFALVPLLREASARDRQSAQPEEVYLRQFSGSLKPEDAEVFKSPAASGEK
How it was run: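 TRPV1 cells loaded with Fluo-8 calcium dye; compound added and Ca2+ signal (ex 480/em 520 nm) followed 3 min, then capsaicin at EC20 added and read 2 more min to detect enhancement.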

[2] = target: Thyrotropin receptor (Homo sapiens) (UniProt P16473); assay: qHTS Assay for Antagonists of the Thyroid Stimulating Hormone Receptor (AID 488980); note: series mostly up to about 58 µM; 0% is about no effect
Sequence of Thyrotropin receptor (Homo sapiens) (P16473 whole entry, looked up): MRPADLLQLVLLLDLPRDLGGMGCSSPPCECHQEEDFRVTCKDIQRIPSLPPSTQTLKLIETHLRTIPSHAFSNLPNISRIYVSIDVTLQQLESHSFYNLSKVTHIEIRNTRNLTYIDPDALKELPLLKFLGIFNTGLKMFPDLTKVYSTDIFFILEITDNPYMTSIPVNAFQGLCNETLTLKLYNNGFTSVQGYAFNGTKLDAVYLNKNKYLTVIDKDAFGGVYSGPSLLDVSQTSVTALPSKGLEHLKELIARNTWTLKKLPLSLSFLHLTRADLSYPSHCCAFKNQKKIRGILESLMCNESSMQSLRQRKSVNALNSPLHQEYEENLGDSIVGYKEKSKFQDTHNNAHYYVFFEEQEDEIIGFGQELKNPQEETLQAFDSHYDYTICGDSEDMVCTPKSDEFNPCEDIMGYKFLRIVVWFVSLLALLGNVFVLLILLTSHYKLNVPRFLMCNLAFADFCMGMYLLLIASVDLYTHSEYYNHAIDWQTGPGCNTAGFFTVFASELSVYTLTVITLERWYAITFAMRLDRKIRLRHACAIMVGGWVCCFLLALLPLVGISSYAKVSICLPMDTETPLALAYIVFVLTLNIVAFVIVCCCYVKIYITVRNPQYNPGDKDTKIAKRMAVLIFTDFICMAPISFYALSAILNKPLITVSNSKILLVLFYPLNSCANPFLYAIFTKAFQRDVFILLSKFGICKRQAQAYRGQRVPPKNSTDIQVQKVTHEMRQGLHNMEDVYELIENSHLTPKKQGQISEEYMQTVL
How it was run: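 Readout is cAMP by HTRF competition between cellular cAMP and cAMP-d2 for a cryptate-labelled antibody. Antagonism was assessed in TSHR-transfected HEK293 cells stimulated with 4 nM TSH (EC80, final) in the presence of RO 20-1724.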

[3] = target: Thyrotropin-releasing hormone receptor (Homo sapiens) (UniProt P34981); assay: qHTS for Small Molecule Agonists and Allosteric Enhancers of Human TRH Receptor: Validation Screen for Agonists (AID 493127;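 active = calcium activation more than 3 SD above the typical response in the agonist read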;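 note: intracellular calcium rise by fluo-8 fluorescence before TRH EC20 addition; 0% is about no effect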); details: TRH receptor agonist cell assay; at 2 µM; active compounds read high
Sequence of Thyrotropin-releasing hormone receptor (Homo sapiens) (P34981 whole entry, looked up): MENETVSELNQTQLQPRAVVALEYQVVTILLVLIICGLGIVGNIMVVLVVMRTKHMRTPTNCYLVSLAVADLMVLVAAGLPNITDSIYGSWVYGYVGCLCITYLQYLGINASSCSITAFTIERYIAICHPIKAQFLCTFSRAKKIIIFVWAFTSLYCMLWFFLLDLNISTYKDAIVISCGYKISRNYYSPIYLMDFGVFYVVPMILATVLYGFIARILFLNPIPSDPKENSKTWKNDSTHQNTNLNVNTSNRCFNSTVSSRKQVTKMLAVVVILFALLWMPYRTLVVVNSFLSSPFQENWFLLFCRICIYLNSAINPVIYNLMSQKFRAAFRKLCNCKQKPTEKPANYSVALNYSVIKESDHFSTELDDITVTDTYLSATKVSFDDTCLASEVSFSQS
How it was run: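 Compound-evoked intracellular calcium release in fluo-8-loaded TRHR cells, read kinetically on FDSS (Ex 480/Em 530, 1 s/cycle) after 23 nL pintool transfer. Agonist phase preceded 10 nM TRH EC20 addition.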

[4] = target: Galactokinase (Homo sapiens) (UniProt P51570); assay: qHTS Validation Assay for Inhibitors of Human Galactokinase (GALK) (AID 493189); note: 0% is about no effect
How it was run: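 5 nM GALK / 100 uM galactose / 35 uM ATP, 20 mM HEPES pH8.0, 5 mM MgCl2, 60 mM NaCl, 1 mM DTT, 0.01% BSA (final). RT 1 h; Kinase-Glo Plus luminescence.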

[5] = target: Methanococcus maripaludis chaperonin (MmCpn) (UniProt Q6LX38); assay: High-Throughput Screening for Modulators of Cytosolic Chaperonin Activity: MmCpn Primary Screen (AID 488978);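 note: 50 nM MmCpn enzyme hydrolysing 30 µM ATP at 37 °C; 0% is about no effect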
Sequence of Methanococcus maripaludis chaperonin (MmCpn) (Q6LX38 1-543): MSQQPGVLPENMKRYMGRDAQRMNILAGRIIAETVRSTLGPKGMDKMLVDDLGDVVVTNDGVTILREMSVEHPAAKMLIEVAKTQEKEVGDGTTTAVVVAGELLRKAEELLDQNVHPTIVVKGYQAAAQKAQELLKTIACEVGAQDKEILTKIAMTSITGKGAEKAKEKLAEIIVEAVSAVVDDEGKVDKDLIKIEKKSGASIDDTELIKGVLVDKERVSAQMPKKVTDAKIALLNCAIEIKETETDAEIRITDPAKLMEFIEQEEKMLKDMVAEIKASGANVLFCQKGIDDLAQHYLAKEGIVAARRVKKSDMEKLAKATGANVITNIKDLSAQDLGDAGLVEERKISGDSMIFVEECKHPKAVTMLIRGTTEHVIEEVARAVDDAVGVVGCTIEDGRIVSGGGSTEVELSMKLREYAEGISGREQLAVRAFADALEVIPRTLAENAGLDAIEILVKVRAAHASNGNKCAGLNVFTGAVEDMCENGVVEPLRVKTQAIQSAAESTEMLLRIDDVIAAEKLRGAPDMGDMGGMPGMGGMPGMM
How it was run: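 Steps: chaperonin 50 nM final; add compound, 5 min RT; start with ATP, 30 uM final; hold 10 min at 37C; add ADP Transcreener HTRF reagent, 5 min; read ex 320, em 590 and 665 nm.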

[6] = target: D(1A) dopamine receptor (Homo sapiens) (UniProt P21728); assay: HTS Assay for Allosteric Agonists of the Human D1 Dopamine Receptor: Primary Screen for Agonists (AID 488981); note: 0% is about no effect
Sequence of D(1A) dopamine receptor (Homo sapiens) (P21728 whole entry, looked up): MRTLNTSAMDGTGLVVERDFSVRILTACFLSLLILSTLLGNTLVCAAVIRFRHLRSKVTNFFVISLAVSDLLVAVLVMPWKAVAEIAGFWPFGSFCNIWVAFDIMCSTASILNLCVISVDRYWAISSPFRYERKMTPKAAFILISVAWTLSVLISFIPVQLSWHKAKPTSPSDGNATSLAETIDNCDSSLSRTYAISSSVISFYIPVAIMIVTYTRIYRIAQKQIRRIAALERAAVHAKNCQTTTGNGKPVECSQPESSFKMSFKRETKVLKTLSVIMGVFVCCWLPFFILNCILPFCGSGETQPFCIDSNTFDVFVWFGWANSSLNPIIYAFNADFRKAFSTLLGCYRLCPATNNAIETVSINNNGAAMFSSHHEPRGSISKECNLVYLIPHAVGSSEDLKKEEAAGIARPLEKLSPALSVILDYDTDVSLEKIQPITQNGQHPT
How it was run: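 Tetracycline-induced HEK293 Trex D1 cells with forced coupling to calcium, loaded with no-wash calcium dye; kinetic fluorescence read 180 s after compound addition for agonism, then a further 180 s after an EC20 dopamine challenge for potentiation.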

[7] = target: D(1A) dopamine receptor (Homo sapiens) (UniProt P21728); assay: HTS Assay for Allosteric Agonists of the Human D1 Dopamine Receptor: Primary Screen for Potentiators (AID 488982); note: 0% is about no effect
Source text: Dopamine receptors (DARs) are involved in the etiology and/or therapy of a number of neuropsychiatric and endocrine disorders. For instance, all receptor-based antiparkinsonian drugs work via stimulating the […] DAR subtype whereas all FDA-approved antipsychotic agents are antagonists of this receptor. […] There are three different types of allosteric modulators that we are seeking, two of which will stimulate or augment receptor signaling, allosteric agonists and potentiators, while the third, allosteric antagonists, will attenuate receptor signaling. The present primary screening assay measures compound agonism by tracking calcium flux in a […], inducible Hek293 Trex D1 cell line.
Freshly passaged cells are plated in 1536 well black, clear bottom plates at a density of 4000 cells/well in 3 ul of complete media containing 1x tetracycline inducer. After an overnight incubation at […] in 5% CO2, cells are loaded with 2 ul of the no wash Calcium Assay Kit (ABD Bioquest) and incubated at room temperature for 30 to 90 minutes. […] The plate is measured for kinetically at 1 cycle/sec for 180 seconds and is considered to be the agonist portion of the assay (eg, compounds which activate a positive calcium response during this portion are flagged as potential agonists). Following the 180 second read, 1 ul of an EC20 of dopamine is delivered by an onboard pipette head. […]

[8] = target: D(1A) dopamine receptor (Homo sapiens) (UniProt P21728); assay: HTS Assay for Allosteric Agonists of the Human D1 Dopamine Receptor: Primary Screen for Antagonists (AID 488983);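 note: calcium flux response to an EC80 dopamine challenge measured with no-wash dye; % is set by controls: 0 for no effect and ±100 for the full control effect; nearly all actives have a fitted effect of over 65% in size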
How it was run: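 Calcium-flux read-out in inducible HEK293 T-REx cells expressing D1, dye-loaded 30–90 min at room temperature. Kinetic reads: 180 s after compound (agonist phase), then 180 s after an EC80 dopamine challenge.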

[9] = target: ATPase family AAA domain-containing protein 5 (Homo sapiens) (UniProt Q96QE3); assay: Validation screen for small molecules that inhibit ELG1-dependent DNA repair in human embryonic kidney (HEK293T) cells expressing luciferase-tagged ELG1 (AID 493107);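 note: series mostly up to about 46 µM; % is set by controls: 0 for no effect and ±100 for the full control effect; inhibitors lower the ELG1-luciferase luminescence signal; nearly all actives have a fitted effect of over 70% in size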
Sequence of ATPase family AAA domain-containing protein 5 (Homo sapiens) (Q96QE3 whole entry, looked up, the tested form may be a part): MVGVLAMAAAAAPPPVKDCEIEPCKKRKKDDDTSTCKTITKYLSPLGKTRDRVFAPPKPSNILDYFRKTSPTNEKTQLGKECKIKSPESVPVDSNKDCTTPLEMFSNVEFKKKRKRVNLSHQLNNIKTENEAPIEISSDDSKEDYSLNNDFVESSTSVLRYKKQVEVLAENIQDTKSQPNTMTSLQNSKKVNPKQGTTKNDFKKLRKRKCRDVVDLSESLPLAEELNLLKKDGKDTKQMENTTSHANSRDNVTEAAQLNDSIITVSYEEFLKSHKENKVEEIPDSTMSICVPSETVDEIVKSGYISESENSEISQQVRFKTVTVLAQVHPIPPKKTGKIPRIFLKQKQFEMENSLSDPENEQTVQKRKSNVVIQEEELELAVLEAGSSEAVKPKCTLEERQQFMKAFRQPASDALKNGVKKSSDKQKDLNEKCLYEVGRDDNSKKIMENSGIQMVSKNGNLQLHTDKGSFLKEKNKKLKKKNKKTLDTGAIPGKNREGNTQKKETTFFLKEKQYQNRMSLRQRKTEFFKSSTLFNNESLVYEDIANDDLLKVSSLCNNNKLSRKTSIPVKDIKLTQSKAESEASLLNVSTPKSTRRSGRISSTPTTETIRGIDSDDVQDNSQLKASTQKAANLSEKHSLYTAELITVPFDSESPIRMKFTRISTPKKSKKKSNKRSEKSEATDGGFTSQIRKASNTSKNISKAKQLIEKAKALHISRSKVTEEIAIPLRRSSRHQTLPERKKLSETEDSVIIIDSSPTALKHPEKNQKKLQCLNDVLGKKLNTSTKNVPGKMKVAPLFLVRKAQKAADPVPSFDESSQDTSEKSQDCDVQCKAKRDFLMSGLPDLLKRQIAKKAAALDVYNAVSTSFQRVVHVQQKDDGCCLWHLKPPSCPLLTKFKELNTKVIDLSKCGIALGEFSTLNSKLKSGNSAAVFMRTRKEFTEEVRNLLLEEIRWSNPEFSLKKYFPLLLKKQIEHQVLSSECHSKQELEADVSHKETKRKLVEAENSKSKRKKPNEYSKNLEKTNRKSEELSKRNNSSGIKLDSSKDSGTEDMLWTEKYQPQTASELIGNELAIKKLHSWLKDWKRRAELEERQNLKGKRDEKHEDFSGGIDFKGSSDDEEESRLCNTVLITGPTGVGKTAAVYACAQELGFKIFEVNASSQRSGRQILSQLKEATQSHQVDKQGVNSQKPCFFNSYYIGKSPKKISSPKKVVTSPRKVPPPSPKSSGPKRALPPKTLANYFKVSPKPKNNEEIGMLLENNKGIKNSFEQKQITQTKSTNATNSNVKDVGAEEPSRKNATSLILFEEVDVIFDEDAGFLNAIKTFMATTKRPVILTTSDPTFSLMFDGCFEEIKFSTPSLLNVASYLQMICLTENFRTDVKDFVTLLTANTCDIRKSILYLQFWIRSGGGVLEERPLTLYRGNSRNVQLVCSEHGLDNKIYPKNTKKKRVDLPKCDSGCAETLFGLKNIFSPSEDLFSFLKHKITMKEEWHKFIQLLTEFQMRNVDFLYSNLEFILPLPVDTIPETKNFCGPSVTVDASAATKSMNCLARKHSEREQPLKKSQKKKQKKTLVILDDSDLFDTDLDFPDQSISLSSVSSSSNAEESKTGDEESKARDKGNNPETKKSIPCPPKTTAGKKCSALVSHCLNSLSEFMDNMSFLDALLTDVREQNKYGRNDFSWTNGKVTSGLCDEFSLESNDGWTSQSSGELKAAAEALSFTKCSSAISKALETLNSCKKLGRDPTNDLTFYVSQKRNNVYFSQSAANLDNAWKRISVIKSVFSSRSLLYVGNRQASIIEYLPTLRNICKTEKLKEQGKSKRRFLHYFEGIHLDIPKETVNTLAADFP
How it was run: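 Luciferase read-out, ONE-Glo, 30 min at room temperature, follows 16 h co-exposure at 37 C of compound and the DNA-damaging agent 5-fluorouridine. Cells: HEK293T with ELG1-luciferase fusion, 2,000 per well, DMSO as vehicle.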

[10] = qHTS for Inhibitors of Cell Surface uPA Generation: Validation Assay (AID 493164);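 note: RAW 264.7 macrophage cells exposed to compound for 18 h; 0% is about no effect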
How it was run: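 ATP-Lite luminescence read-out: ATP remains high when uPA activity-dependent LF translocation into the cytoplasm is blocked. RAW 264.7 cells, 18 h compound exposure at 37 C; 7-point titration, 2.45 nM to 38.3 uM final.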

Measured: activation

CCNC(=O)[C@H]1O[C@@H](n2cnc3c(N)nc(NCCc4ccc(CCC(=O)O)cc4)nc32)[C@H](O)[C@H]1O
inactive: [1] | [2] | [3] 0.188% | [4]

C[C@H]1O[C@@H](n2cc(F)c(=O)[nH]c2=O)[C@H](O)[C@H]1O
inactive: [5] | [6] | [7] | [8] | [9] | [10]

C=CCc1cccc(C=NNC(=O)CN2CCN(Cc3ccccc3)CC2)c1O
inactive: [5] | [6] | [7] | [8] | [10]
